Results from the supplement of paper PMC10646978.
± gives the standard deviation.

Tests used:
Details in all cases: modulator concentration 10 µM
[1] = test system: RAW-Dual (murine macrophage reporter line); test: NF-kB reporter (SEAP) activity fold change vs agonist alone; higher = enhanced NF-kB activity
Summary of the method: (§1)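 Compound reached 10 μM final in each well by pin transfer, onto RAW-Dual murine macrophage reporter cells seeded at 50 000 per well in 384-well plates. After 1 hour at 37 °C, the cells were stimulated overnight with a PRR agonist. SEAP in the supernatant was read with QUANTI-Blue at 620 nm absorbance for NF-κB, and Lucia luciferase was read with QUANTI-Luc luminescence for IRF. Each signal was turned into fold change against the mean agonist-only control on the same plate, and two replicate plates were averaged with propagated errors.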

[2] = test system: RAW-Dual (murine macrophage reporter line); test: IRF reporter (Lucia luciferase) activity fold change vs agonist alone; higher = enhanced IRF activity
Summary of the method: as §1

[3] = test system: RAW-Dual (murine macrophage reporter line); test: viability score (confluency relative to resting cells, overnight) (fraction); higher = more viable, active = viable (0.7 or more)
Summary of the method: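 Confluency was the readout: RAW-Dual macrophages were imaged with IncuCyte after an overnight exposure to compound at 10 μM final. IncuCyte software produced two masks over all imaged wells. The viability score expresses confluency against resting cells, and both masks had to exceed 70% of resting cells for a compound to meet the cutoff.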

[4] = agonist: CpG ODN 1826 0.5 ug/mL

Row | Structure (SMILES) | NF-kB reporter [1, 4] | NF-kB reporter ([1]; agonist: LPS 0.1 ug/mL) | NF-kB reporter ([1]; agonist: MPLA […]) | IRF reporter ([2]; agonist: 3'3'-cGAMP 10 ug/mL) | IRF reporter ([2]; agonist: LPS 0.1 ug/mL) | IRF reporter ([2]; agonist: MPLA […]) | viability score [3]
1 | Cc1ccc(N2C(=O)C(=Cc3cccc([N+](=O)[O-])c3)SC2=S)cc1 | 0.957 ± 0.088 | 0.944 ± 0.08 | 0.949 ± 0.11 | 0.623 ± 0.035 | 1.26 ± 0.19 | 1.38 ± 0.29 | 0.996 (active)
2 | N=C1NC(=O)C(=Cc2ccc(-c3ccc(F)cc3)o2)S1 | 0.507 ± 0.047 | 0.632 ± 0.042 | 0.964 ± 0.043 | 1.02 ± 0.17 | 0.989 ± 0.15 | 0.798 ± 0.13 | 1 (active)
3 | Cl.N=C1CCCN1Cc1[nH]c(=O)[nH]c(=O)c1Cl | 1.46 ± 0.062 | 0.379 ± 0.037 | 0.688 ± 0.06 | 0.423 ± 0.028 | 0.796 ± 0.23 | 0.995 ± 0.31 | 0.961 (active)
4 | CN1CCN(CCCN2c3ccccc3Sc3ccc(C(F)(F)F)cc32)CC1.Cl.Cl | 0.958 ± 0.043 | 1.03 ± 0.11 | 1.3 ± 0.11 | 0.788 ± 0.056 | 1.12 ± 0.22 | 1.22 ± 0.39 | 1.02 (active)
5 | O=C(O)/C=C/c1ccc(Cn2ccnc2)cc1 | 0.812 ± 0.079 | 0.873 ± 0.05 | 1.07 ± 0.093 | 1.02 ± 0.062 | 1.16 ± 0.067 | 1.13 ± 0.12 | 1.01 (active)
6 | Cc1cc2ncc3c(n2n1)CCN(S(=O)(=O)N(C)C)C3 | 0.989 ± 0.11 | 1.01 ± 0.097 | 0.938 ± 0.043 | 1.03 ± 0.071 | 1.09 ± 0.081 | 1.05 ± 0.08 | 1 (active)
7 | CC(=O)Nc1ccc(C(=O)CSc2nnc[nH]2)cc1 | 0.771 ± 0.06 | 0.877 ± 0.072 | 1.01 ± 0.087 | 0.916 ± 0.045 | 1.33 ± 0.086 | 1.47 ± 0.14 | 1.01 (active)
8 | NC(=O)Cn1c(COc2ccccc2Cl)nc2ccccc21 | 1.35 ± 0.32 | 1.03 ± 0.051 | 0.96 ± 0.07 | 1.01 ± 0.034 | 1.26 ± 0.16 | 1.27 ± 0.21 | 0.994 (active)
9 | O=C(Nc1ccc([N+](=O)[O-])cc1)c1cc(Cl)ccc1O | 1.14 ± 0.18 | 1.02 ± 0.088 | 0.841 ± 0.081 | 0.905 ± 0.033 | 1.17 ± 0.11 | 1.28 ± 0.17 | 0.991 (active)
10 | CCc1cc2c(-c3ccccc3)cc(=O)oc2cc1OC(C)=O | 0.702 ± 0.12 | 1.09 ± 0.088 | 0.886 ± 0.085 | 0.974 ± 0.069 | 1.07 ± 0.3 | 1.07 ± 0.21 | 1 (active)
11 | O=S(=O)(c1ccccc1)N1CCOCC1 | 0.956 ± 0.057 | 0.992 ± 0.061 | 0.935 ± 0.071 | 0.981 ± 0.033 | 1.33 ± 0.21 | 1.15 ± 0.15 | 1 (active)
12 | COc1ccccc1-c1noc(C2CN(S(=O)(=O)N(C)C)C2)n1 | 0.972 ± 0.051 | 0.982 ± 0.083 | 1.29 ± 0.09 | 1.02 ± 0.047 | 1.27 ± 0.26 | 1.54 ± 0.51 | 0.993 (active)
13 | O=C(COc1ccc2ccccc2c1)Nc1cnoc1 | 1.12 ± 0.35 | 1.14 ± 0.081 | 1.12 ± 0.088 | 0.92 ± 0.053 | 1.05 ± 0.17 | 0.942 ± 0.1 | 1 (active)
14 | Cc1cc(-c2csc(NCc3ccccc3)n2)c(C)o1.Cl | 0.766 ± 0.043 | 0.892 ± 0.13 | 1 ± 0.026 | 0.576 ± 0.026 | 0.924 ± 0.07 | 1.1 ± 0.13 | 0.991 (active)
15 | CCOc1ccc(C(=O)NCc2cccnc2)cc1Br | 1.23 ± 0.07 | 1.06 ± 0.14 | 1.04 ± 0.036 | 0.911 ± 0.058 | 0.934 ± 0.14 | 1.08 ± 0.26 | 0.999 (active)
16 | Cc1cc(-n2cc(C(=O)N3CCOCC3)nn2)ccc1F | 1.06 ± 0.33 | 1.1 ± 0.075 | 1.02 ± 0.065 | 0.98 ± 0.045 | 1.01 ± 0.17 | 1.14 ± 0.17 | 0.991 (active)
17 | CC(C)(C)c1ccc(=O)n(CC2CN(S(C)(=O)=O)C2)n1 | 0.983 ± 0.097 | 1.13 ± 0.095 | 0.918 ± 0.092 | 1.02 ± 0.058 | 1.15 ± 0.1 | 1.1 ± 0.34 | 1.01 (active)
18 | COC(=O)C1C(=O)C(=CNCc2ccccc2)C(=O)CC1(C)C (configuration not stated) | 1.12 ± 0.1 | 0.99 ± 0.072 | 0.943 ± 0.035 | 1.04 ± 0.18 | 1.06 ± 0.049 | 0.992 ± 0.066 | 1 (active)
19 | COc1ccc(N(CC(=O)Nc2ccc3ccccc3c2)S(C)(=O)=O)cc1OC | 0.921 ± 0.074 | 1.06 ± 0.06 | 0.883 ± 0.054 | 0.907 ± 0.025 | 1.43 ± 0.18 | 1.06 ± 0.14 | 1.01 (active)
20 | CCc1cccc(C)c1NC(=O)C(C)(C)CC | 0.948 ± 0.18 | 0.846 ± 0.12 | 0.911 ± 0.09 | 1.03 ± 0.041 | 0.988 ± 0.097 | 0.975 ± 0.1 | 0.995 (active)
21 | CNC(=O)[C@@H](NC(=O)[C@H](CC(C)C)[C@H](O)C(=O)NO)C(C)(C)C | 1.29 ± 0.097 | 1.15 ± 0.13 | 0.996 ± 0.021 | 0.868 ± 0.048 | 0.983 ± 0.11 | 1 ± 0.13 | 1.01 (active)
22 | N#CC(=Cc1c(F)cccc1Cl)C(=O)Nc1ccc(Cl)cc1 | 1.08 ± 0.22 | 0.977 ± 0.077 | 0.952 ± 0.079 | 0.746 ± 0.17 | 1.3 ± 0.22 | 1.25 ± 0.13 | 1.01 (active)
23 | COc1cc(OC)cc(C(=O)N2CCN(c3ccc(Nc4cccc(C)n4)nn3)CC2)c1 | 0.54 ± 0.042 | 0.981 ± 0.081 | 1.01 ± 0.029 | 0.904 ± 0.039 | 0.951 ± 0.096 | 1.12 ± 0.2 | 0.996 (active)
24 | C=C(C)COc1ccc(-c2ncncc2-c2ccccc2)c(O)c1 | 1.08 ± 0.18 | 0.985 ± 0.088 | 0.963 ± 0.082 | 0.996 ± 0.029 | 1.14 ± 0.17 | 1.27 ± 0.13 | 1 (active)
25 | CN1CCN(c2ccc3nc(-c4c(N)c5c(F)cccc5[nH]c4=O)[nH]c3c2)CC1 | 0.277 ± 0.1 | 1.19 ± 0.35 | 1.39 ± 0.59 | 0.0238 ± 0.0011 | 0.491 ± 0.07 | 0.197 ± 0.015 | 0.799 (active)
26 | CC(Cc1ccc(O)c(O)c1)C(C)Cc1ccc(O)c(O)c1 (configuration not stated) | 1.16 ± 0.31 | 0.645 ± 0.057 | 1.31 ± 0.094 | 0.0338 ± 0.0028 | 0.509 ± 0.062 | 0.544 ± 0.055 | 0.618 (inactive)
